Data as given in PubChem BioAssay AID1159580 (chemical genetic matrix, 2015).
“And” between values parts separate entries of the source, which are not always exact repeats. Identical values can stand only once. In all, about 5,500 compounds went through this assay and about 2,000 (36%) were called active. Inconclusive results (about 18%) are left out. No stated cut-off is given here; in the data, active means normalized growth mostly below about 0.91 (no sharp cut-off); inconclusive means no clear call, values can overlap the other calls; inactive means mostly above about 0.92. The list shows a part of the results.

Assay: chemical genetic growth profiling, strain panel (AID 1159580);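 further: tested at 20 µM; growth read once vehicle control cultures reached saturation at 30 °C; 1 = growth at the plate median or of vehicle wells; lower values mean less growth of the strain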
Conditions: S. cerevisiae deletion strains, growth OD

Measured: normalized growth

CCOC(=O)OC(C)OC(=O)C1N2C(=O)C(NC(=O)[C@H](N)c3ccccc3)C2SC1(C)C (some centres undefined)
inactive: locus YAL013W, strain DEP1, hits give low values 0.98 | locus YAL021C, strain ccr4, hits give low values 0.986 | locus YAL026C, strain drs2, hits give low values 0.981 | locus YAL030W, strain snc1, hits give low values 0.98 | locus YBL061C, strain skt5, hits give low values 0.978 | locus YBR009C, strain hhf1, hits give low values 0.992 | locus YBR021W, strain FUR4, hits give low values 1.03 | locus YBR023C, strain chs3, hits give low values 0.986 | locus YBR171W, strain sec66, hits give low values 0.968 | locus YBR229C, strain ROT2, hits give low values 0.961 | locus YBR231C, strain swc5, hits give low values 0.987 | locus YBR279W, strain paf1, hits give low values 0.989 | locus YCL011C, strain gbp2, hits give low values 0.965 | locus YCL016C, strain dcc1, hits give low values 0.993 | locus YCL029C, strain bik1, hits give low values 0.988 | locus YCL061C, strain MRC1, hits give low values 0.998 | locus YCL069W, strain vba3, hits give low values 0.998 | locus YCR088W, strain abp1, hits give low values 0.985 | locus YDL005C, strain med2, hits give low values 0.983 | locus YDL035C, strain GPR1, hits give low values 0.984 | locus YDL040C, strain nat1, hits give low values 0.989 | locus YDL074C, strain BRE1, hits give low values 0.917 | locus YDL101C, strain DUN1, hits give low values 0.97 | locus YDL134C, strain PPH21, hits give low values 0.998 | locus YDL185W, strain tfp1, hits give low values 0.975 | locus YDL192W, strain arf1, hits give low values 0.985 | locus YDR001C, strain nth1, hits give low values 0.983 | locus YDR069C, strain doa4, hits give low values 0.993 | locus YDR101C, strain arx1, hits give low values 0.962 | locus YDR137W, strain rgp1, hits give low values 0.994 | locus YDR159W, strain sac3, hits give low values 1 | locus YDR162C, strain NBP2, hits give low values 0.989 | locus YDR195W, strain ref2 0.985 | locus YDR297W, strain sur2, hits give low values 0.977 | locus YDR318W, strain mcm21, hits give low values 0.992 | locus YDR334W, strain swr1, hits give low values 0.943 | locus YDR335W, strain msn5, hits give low values 0.979 | locus YDR388W, hits give low values 0.991 | locus YDR392W, strain spt3, hits give low values 0.946 | locus YDR502C, strain sam2, hits give low values 0.99 | locus YEL003W, strain gim4, hits give low values 0.98 | locus YEL037C, strain rad23, hits give low values 0.987 | locus YEL061C, strain CIN8 (second series), hits give low values 0.984 | locus YEL061C, strain CIN8, hits give low values 0.976 | locus YER015W, strain faa2, hits give low values 0.981 | locus YER016W, strain bim1, hits give low values 0.99 | locus YER110C, hits give low values 0.982 | locus YER111C, strain swi4, hits give low values 0.985 | locus YER155C, strain BEM2 (second series), hits give low values 0.995 | locus YER155C, strain BEM2, hits give low values 0.992 | locus YER167W, strain BCK2, hits give low values 0.997 | locus YFR010W, strain ubp6, hits give low values 0.977 | locus YGL078C, strain dbp3, hits give low values 0.974 | locus YGL086W, strain mad1, hits give low values 0.966 | locus YGL167C, strain pmr1, hits give low values 0.991 | locus YGL173C, strain kem1, hits give low values 0.975 | locus YGL227W, strain vid30, hits give low values 0.993 | locus YGL240W, strain doc1, hits give low values 0.984 | locus YGL248W, strain PDE1, hits give low values 0.969 | locus YGL253W, strain hxk2, hits give low values 0.971 | locus YGR135W, strain pre9, hits give low values 1.04 | locus YGR252W, strain gcn5, hits give low values 0.945 | locus YHR013C, strain ard1, hits give low values 0.967 | locus YHR027C, strain rpn1, hits give low values 0.963 | locus YHR030C, strain SLT2, hits give low values 0.996 and 1.02 | locus YHR079C, strain IRE1 (second series), hits give low values 0.993 | locus YHR079C, strain IRE1, hits give low values 0.98 | locus YHR094C, strain hxt1, hits give low values 0.984 | locus YHR129C, strain ARP1, hits give low values 0.993 | locus YHR142W, strain chs7, hits give low values 0.954 | locus YHR200W, strain rpn10, hits give low values 0.997 | locus YIL066C, strain RNR3, hits give low values 0.944 | locus YIL073C, strain SPO22, hits give low values 0.966 | locus YIL125W, strain kgd1, hits give low values 0.995 | locus YIR030C, strain dcg1, hits give low values 0.986 | locus YJL092W, strain hpr5, hits give low values 0.994 | locus YJL095W, strain BCK1 (second series), hits give low values 0.994 | locus YJL095W, strain BCK1, hits give low values 0.949 and 0.988 | locus YJL115W, strain asf1, hits give low values 0.974 | locus YJL129C, strain trk1, hits give low values 1.01 | locus YJL134W, strain LCB3, hits give low values 0.992 | locus YJL154C, strain vps35, hits give low values 0.989 | locus YJL164C, strain tpk1, hits give low values 0.975 | locus YJL166W, strain qcr8, hits give low values 0.971 | locus YJL168C, strain set2, hits give low values 0.984 | locus YJL187C, strain SWE1 (second series), hits give low values 0.935 | locus YJL187C, strain SWE1, hits give low values 0.989 | locus YJR043C, strain POL32, hits give low values 0.98 | locus YJR066W, strain TOR1, hits give low values 0.966
